From PMC11006913 come the findings set out here.

Holding throughout (test): PBM; 200 nM protein, PBS
What all share (conditions): dsDNA, one strand shown

The target of test [1] is HOXB6 (Homo sapiens, UniProt P17509 132-218, K202E).
The target in test [2] is HOXB6 (Homo sapiens, UniProt P17509 132-218).
The next test has as its target T1, SIX6 (Homo sapiens, UniProt O95475 114-200, T165G).
T1 sequence: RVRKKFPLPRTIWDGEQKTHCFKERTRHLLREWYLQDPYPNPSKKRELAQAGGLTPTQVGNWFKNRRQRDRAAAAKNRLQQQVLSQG

For a further test, the target named is ALX4 (Homo sapiens, UniProt Q9H161 200-286, Q225E).
Sequence of ALX4 (Q9H161 200-286 Q225E): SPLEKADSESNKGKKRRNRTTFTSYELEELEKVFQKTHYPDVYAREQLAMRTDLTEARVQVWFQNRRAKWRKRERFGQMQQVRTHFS

Sequence of HOXB6 (Homo sapiens, UniProt P17509 132-218, K202E) (P17509 132-218 K202E): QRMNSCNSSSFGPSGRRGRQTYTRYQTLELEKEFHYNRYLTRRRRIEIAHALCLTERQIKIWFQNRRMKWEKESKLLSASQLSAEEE
Sequence of HOXB6 (Homo sapiens, UniProt P17509 132-218) (P17509 132-218): as the sequence (P17509 132-218 K202E) above, with E71K counted along it

For the sequence GCGCTCCC, the binding signal was 9.05 upbm affinity estimate (log intensity, higher = more binding, comparable within an allelic series) in the test with HOXB6 [1] and 8.94 upbm affinity estimate (log intensity, higher = more binding, comparable within an allelic series) with HOXB6 [2].

As for GCTGGCTA, the binding signal in the test with HOXB6 [1] was 9.09 upbm affinity estimate (log intensity, higher = more binding, comparable within an allelic series); with HOXB6 [2], 9 upbm affinity estimate (log intensity, higher = more binding, comparable within an allelic series).

AATGTTGT: the binding signal with HOXB6 [1] was 9.62 upbm affinity estimate (log intensity, higher = more binding, comparable within an allelic series); in the test with HOXB6 [2], 10.2 upbm affinity estimate (log intensity, higher = more binding, comparable within an allelic series).

Consider GGGTCCGA, for which the binding signal is 9.03 upbm affinity estimate (log intensity, higher = more binding, comparable within an allelic series) with HOXB6 [1] and 9.07 upbm affinity estimate (log intensity, higher = more binding, comparable within an allelic series) with HOXB6 [2].

As to AGCGAGGG, the binding signal in the test with HOXB6 [1] is 9.04 upbm affinity estimate (log intensity, higher = more binding, comparable within an allelic series); in the test with HOXB6 [2] it was 8.99 upbm affinity estimate (log intensity, higher = more binding, comparable within an allelic series).

Regarding CCGGGGCA, the binding signal with HOXB6 [1] is 8.98 upbm affinity estimate (log intensity, higher = more binding, comparable within an allelic series); with HOXB6 [2], 8.98 upbm affinity estimate (log intensity, higher = more binding, comparable within an allelic series).

Consider GGCTCGAC, for which the binding signal is 9.13 upbm affinity estimate (log intensity, higher = more binding, comparable within an allelic series) in the test with HOXB6 [1] and 8.81 upbm affinity estimate (log intensity, higher = more binding, comparable within an allelic series) with HOXB6 [2].

Consider CCCCGGTC, for which the binding signal in the test with HOXB6 [1] is 8.98 upbm affinity estimate (log intensity, higher = more binding, comparable within an allelic series); in the test with HOXB6 [2], 9.03 upbm affinity estimate (log intensity, higher = more binding, comparable within an allelic series).

Turning to AATAGTTC, the binding signal in the test with HOXB6 [1] was 9.51 upbm affinity estimate (log intensity, higher = more binding, comparable within an allelic series); with HOXB6 [2] it was 10.1 upbm affinity estimate (log intensity, higher = more binding, comparable within an allelic series).

In the case of CATGACAC, the binding signal with SIX6 was 10.7 upbm affinity estimate (log intensity, higher = more binding, comparable within an allelic series).

Take GACACCCA: the binding signal with SIX6 is 10.5 upbm affinity estimate (log intensity, higher = more binding, comparable within an allelic series).

As for GCCGCCCA, the binding signal is 8.98 upbm affinity estimate (log intensity, higher = more binding, comparable within an allelic series) in the test with HOXB6 [1] and 8.99 upbm affinity estimate (log intensity, higher = more binding, comparable within an allelic series) in the test with HOXB6 [2].

Regarding CCCTCCGA, the binding signal with HOXB6 [1] was 9.02 upbm affinity estimate (log intensity, higher = more binding, comparable within an allelic series); with HOXB6 [2] it was 8.91 upbm affinity estimate (log intensity, higher = more binding, comparable within an allelic series).

Consider TAATGGAA, for which the binding signal with HOXB6 [1] was 9.72 upbm affinity estimate (log intensity, higher = more binding, comparable within an allelic series); with HOXB6 [2], 10.8 upbm affinity estimate (log intensity, higher = more binding, comparable within an allelic series).

Turning to CCCAGCTC, the binding signal in the test with HOXB6 [1] is 9.08 upbm affinity estimate (log intensity, higher = more binding, comparable within an allelic series); with HOXB6 [2], 9.08 upbm affinity estimate (log intensity, higher = more binding, comparable within an allelic series).

For the sequence AGGTGTAA, in the test with SIX6, the binding signal was 10.5 upbm affinity estimate (log intensity, higher = more binding, comparable within an allelic series).

For GCCCCGCA, the binding signal is 9.01 upbm affinity estimate (log intensity, higher = more binding, comparable within an allelic series) with HOXB6 [1] and 9.08 upbm affinity estimate (log intensity, higher = more binding, comparable within an allelic series) with HOXB6 [2].

Turning to ACCGTTAA, the binding signal with HOXB6 [1] is 9.66 upbm affinity estimate (log intensity, higher = more binding, comparable within an allelic series); with HOXB6 [2] it was 10.6 upbm affinity estimate (log intensity, higher = more binding, comparable within an allelic series).

Take AAGTACGA: the binding signal in the test with HOXB6 [1] was 9.65 upbm affinity estimate (log intensity, higher = more binding, comparable within an allelic series); in the test with HOXB6 [2] it was 10.3 upbm affinity estimate (log intensity, higher = more binding, comparable within an allelic series).

With ACGCCGCG, the binding signal with HOXB6 [1] is 9.12 upbm affinity estimate (log intensity, higher = more binding, comparable within an allelic series); in the test with HOXB6 [2] it was 9.15 upbm affinity estimate (log intensity, higher = more binding, comparable within an allelic series).

Take AATACCAA: the binding signal with HOXB6 [1] is 9.59 upbm affinity estimate (log intensity, higher = more binding, comparable within an allelic series); with HOXB6 [2], 10.2 upbm affinity estimate (log intensity, higher = more binding, comparable within an allelic series).

AATTTCGG: the binding signal with HOXB6 [1] was 9.51 upbm affinity estimate (log intensity, higher = more binding, comparable within an allelic series); with HOXB6 [2] it was 10.2 upbm affinity estimate (log intensity, higher = more binding, comparable within an allelic series).

As for ACTATTCA, the binding signal with HOXB6 [1] is 9.59 upbm affinity estimate (log intensity, higher = more binding, comparable within an allelic series); in the test with HOXB6 [2], 10.2 upbm affinity estimate (log intensity, higher = more binding, comparable within an allelic series).

In the case of AAGGGACC, the binding signal is 9.07 upbm affinity estimate (log intensity, higher = more binding, comparable within an allelic series) with HOXB6 [1] and 8.97 upbm affinity estimate (log intensity, higher = more binding, comparable within an allelic series) with HOXB6 [2].

On to AAAAAAAT, for which the binding signal with HOXB6 [1] was 9.72 upbm affinity estimate (log intensity, higher = more binding, comparable within an allelic series); in the test with HOXB6 [2], 10.2 upbm affinity estimate (log intensity, higher = more binding, comparable within an allelic series).

AGCCTAGG: the binding signal with HOXB6 [1] was 9.04 upbm affinity estimate (log intensity, higher = more binding, comparable within an allelic series); with HOXB6 [2] it was 9.03 upbm affinity estimate (log intensity, higher = more binding, comparable within an allelic series).

For AGGGAGGA, the binding signal was 9.04 upbm affinity estimate (log intensity, higher = more binding, comparable within an allelic series) with HOXB6 [1] and 9.03 upbm affinity estimate (log intensity, higher = more binding, comparable within an allelic series) in the test with HOXB6 [2].

Consider CTCCGAAG, for which the binding signal is 9.06 upbm affinity estimate (log intensity, higher = more binding, comparable within an allelic series) in the test with HOXB6 [1] and 9.02 upbm affinity estimate (log intensity, higher = more binding, comparable within an allelic series) with HOXB6 [2].

Regarding AAATCGAC, the binding signal with HOXB6 [1] is 9.47 upbm affinity estimate (log intensity, higher = more binding, comparable within an allelic series); with HOXB6 [2] it was 10.1 upbm affinity estimate (log intensity, higher = more binding, comparable within an allelic series).

Consider CCGAGCGC, for which the binding signal was 9.06 upbm affinity estimate (log intensity, higher = more binding, comparable within an allelic series) with HOXB6 [1] and 9.04 upbm affinity estimate (log intensity, higher = more binding, comparable within an allelic series) with HOXB6 [2].

Take CGCAGGAG: the binding signal in the test with HOXB6 [1] is 9.14 upbm affinity estimate (log intensity, higher = more binding, comparable within an allelic series); with HOXB6 [2] it was 8.95 upbm affinity estimate (log intensity, higher = more binding, comparable within an allelic series).

As for GCTTGCCC, the binding signal in the test with HOXB6 [1] is 9.05 upbm affinity estimate (log intensity, higher = more binding, comparable within an allelic series); in the test with HOXB6 [2] it was 9.1 upbm affinity estimate (log intensity, higher = more binding, comparable within an allelic series).

Regarding CTGCCTGC, the binding signal was 9.03 upbm affinity estimate (log intensity, higher = more binding, comparable within an allelic series) with HOXB6 [1] and 8.97 upbm affinity estimate (log intensity, higher = more binding, comparable within an allelic series) in the test with HOXB6 [2].

Consider TAGAATGA, for which the binding signal in the test with HOXB6 [1] is 9.57 upbm affinity estimate (log intensity, higher = more binding, comparable within an allelic series); with HOXB6 [2], 10.3 upbm affinity estimate (log intensity, higher = more binding, comparable within an allelic series).

For AGTTATTG, the binding signal with HOXB6 [1] is 9.58 upbm affinity estimate (log intensity, higher = more binding, comparable within an allelic series); in the test with HOXB6 [2], 10.6 upbm affinity estimate (log intensity, higher = more binding, comparable within an allelic series).

Regarding CGCGTGCC, the binding signal is 9.06 upbm affinity estimate (log intensity, higher = more binding, comparable within an allelic series) with HOXB6 [1] and 9.06 upbm affinity estimate (log intensity, higher = more binding, comparable within an allelic series) in the test with HOXB6 [2].

Consider AATAAATC, for which the binding signal with ALX4 is 10.8 upbm affinity estimate (log intensity, higher = more binding, comparable within an allelic series).

In the case of ATCACATG, the binding signal with HOXB6 [1] is 9.52 upbm affinity estimate (log intensity, higher = more binding, comparable within an allelic series); in the test with HOXB6 [2], 9.98 upbm affinity estimate (log intensity, higher = more binding, comparable within an allelic series).

As to AATGATTG, the binding signal with HOXB6 [1] was 9.68 upbm affinity estimate (log intensity, higher = more binding, comparable within an allelic series); with HOXB6 [2], 10.7 upbm affinity estimate (log intensity, higher = more binding, comparable within an allelic series).

Turning to CCCGGTAG, the binding signal with HOXB6 [1] is 9.07 upbm affinity estimate (log intensity, higher = more binding, comparable within an allelic series); with HOXB6 [2], 9.12 upbm affinity estimate (log intensity, higher = more binding, comparable within an allelic series).
